Targets with a hit are over-represented here; the source holds about 8,800 in all. About 0.5% of all pairs of compound and target were hits.
Compound: CC(C)C1=C2N=C(C=C(N2N=C1)NCC3=CC=CC=C3)NCCCCCCN
Experiment: log2 fold change, soluble protein after heating vs DMSO (PISA); higher = thermal stabilisation; K562 lysate, 10 uM; active = over 0.2 and 3.5 SD of the protein, either way, in both replicates (recomputed)
How it was run: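 Quantification was by TMTpro 16plex LC-MS/MS with equalised channel sums, applied to the supernatant after 21,000xg for 90 min. Samples were crude K562 extract at 1 mg/mL protein in PBS pH 7.4 with 1 mM MgCl2, treated with 10 μM compound for 30 min, heated for 3 min across 48°C-58°C, pooled and brought to 0.5% NP-40 at 4°C. Values are log-two fold changes in thermal stability relative to solvent controls, from duplicates.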

Sequence of UniProt Q96KC8 (Q96KC8 whole entry, looked up): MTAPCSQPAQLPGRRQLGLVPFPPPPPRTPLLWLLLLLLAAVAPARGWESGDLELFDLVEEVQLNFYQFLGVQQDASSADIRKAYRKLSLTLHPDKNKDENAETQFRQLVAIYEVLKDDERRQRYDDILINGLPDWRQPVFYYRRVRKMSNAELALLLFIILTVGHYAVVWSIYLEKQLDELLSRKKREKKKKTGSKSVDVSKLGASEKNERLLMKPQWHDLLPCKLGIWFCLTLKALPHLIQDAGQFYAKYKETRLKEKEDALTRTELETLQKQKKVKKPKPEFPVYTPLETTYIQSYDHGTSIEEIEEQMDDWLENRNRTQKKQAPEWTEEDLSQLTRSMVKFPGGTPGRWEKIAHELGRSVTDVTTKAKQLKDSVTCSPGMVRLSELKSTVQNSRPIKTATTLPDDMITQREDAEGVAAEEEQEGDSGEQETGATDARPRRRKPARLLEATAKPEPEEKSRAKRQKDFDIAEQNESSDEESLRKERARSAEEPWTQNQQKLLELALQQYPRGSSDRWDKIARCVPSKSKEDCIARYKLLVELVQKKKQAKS
Sequence of UniProt Q5EBM0 (Q5EBM0 whole entry, looked up): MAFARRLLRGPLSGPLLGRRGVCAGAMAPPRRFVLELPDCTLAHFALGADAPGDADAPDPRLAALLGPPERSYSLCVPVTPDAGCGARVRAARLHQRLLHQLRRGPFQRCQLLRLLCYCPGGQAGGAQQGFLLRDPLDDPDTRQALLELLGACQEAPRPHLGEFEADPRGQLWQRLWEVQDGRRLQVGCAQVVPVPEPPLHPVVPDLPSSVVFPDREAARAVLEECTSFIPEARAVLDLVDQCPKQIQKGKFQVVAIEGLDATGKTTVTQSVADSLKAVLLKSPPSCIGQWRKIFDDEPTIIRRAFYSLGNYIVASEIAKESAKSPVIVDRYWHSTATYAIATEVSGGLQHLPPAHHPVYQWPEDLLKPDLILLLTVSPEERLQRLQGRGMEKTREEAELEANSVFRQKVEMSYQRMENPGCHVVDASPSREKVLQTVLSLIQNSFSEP
Sequence of UniProt O15111 (O15111 whole entry, looked up): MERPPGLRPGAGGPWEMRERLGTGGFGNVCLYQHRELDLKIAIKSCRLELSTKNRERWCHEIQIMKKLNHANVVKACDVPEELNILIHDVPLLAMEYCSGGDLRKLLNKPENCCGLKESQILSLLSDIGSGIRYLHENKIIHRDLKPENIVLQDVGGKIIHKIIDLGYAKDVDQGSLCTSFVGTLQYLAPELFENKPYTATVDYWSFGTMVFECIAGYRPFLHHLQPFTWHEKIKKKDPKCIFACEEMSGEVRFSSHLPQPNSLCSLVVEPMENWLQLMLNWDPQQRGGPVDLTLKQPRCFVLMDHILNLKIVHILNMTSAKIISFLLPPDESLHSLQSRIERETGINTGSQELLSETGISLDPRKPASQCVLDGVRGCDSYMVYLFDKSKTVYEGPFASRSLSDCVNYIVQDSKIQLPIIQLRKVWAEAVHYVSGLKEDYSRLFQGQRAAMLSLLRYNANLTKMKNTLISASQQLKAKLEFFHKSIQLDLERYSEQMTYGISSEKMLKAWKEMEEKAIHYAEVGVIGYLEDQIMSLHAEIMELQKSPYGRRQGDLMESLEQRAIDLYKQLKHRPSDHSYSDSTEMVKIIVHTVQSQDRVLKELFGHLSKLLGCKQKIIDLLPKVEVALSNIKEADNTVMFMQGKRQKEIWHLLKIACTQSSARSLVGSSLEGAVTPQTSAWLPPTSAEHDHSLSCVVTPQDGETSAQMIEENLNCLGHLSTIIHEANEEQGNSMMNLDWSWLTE
Sequence of UniProt Q8WYQ5 (Q8WYQ5 whole entry, looked up): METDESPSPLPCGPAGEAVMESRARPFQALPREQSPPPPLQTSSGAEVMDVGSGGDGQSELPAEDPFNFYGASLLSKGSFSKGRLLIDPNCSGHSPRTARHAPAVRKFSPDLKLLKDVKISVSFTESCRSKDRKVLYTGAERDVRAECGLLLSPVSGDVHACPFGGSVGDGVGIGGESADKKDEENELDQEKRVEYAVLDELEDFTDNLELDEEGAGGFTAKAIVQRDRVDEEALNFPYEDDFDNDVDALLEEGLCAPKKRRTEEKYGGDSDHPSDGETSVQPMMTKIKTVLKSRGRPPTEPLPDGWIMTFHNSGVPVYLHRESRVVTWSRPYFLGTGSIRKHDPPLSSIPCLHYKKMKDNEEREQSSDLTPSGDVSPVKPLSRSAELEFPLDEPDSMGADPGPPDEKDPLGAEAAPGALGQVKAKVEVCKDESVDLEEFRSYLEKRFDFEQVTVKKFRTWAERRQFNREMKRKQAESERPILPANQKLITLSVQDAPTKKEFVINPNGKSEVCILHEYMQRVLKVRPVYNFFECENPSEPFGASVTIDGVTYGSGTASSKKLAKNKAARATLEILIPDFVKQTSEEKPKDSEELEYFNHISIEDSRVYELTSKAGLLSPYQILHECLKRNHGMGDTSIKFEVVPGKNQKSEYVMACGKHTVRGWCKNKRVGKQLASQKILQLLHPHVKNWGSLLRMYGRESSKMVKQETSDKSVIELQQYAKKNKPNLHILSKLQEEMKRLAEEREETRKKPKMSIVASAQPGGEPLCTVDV
Sequence of UniProt Q8IWF6 (Q8IWF6 whole entry, looked up): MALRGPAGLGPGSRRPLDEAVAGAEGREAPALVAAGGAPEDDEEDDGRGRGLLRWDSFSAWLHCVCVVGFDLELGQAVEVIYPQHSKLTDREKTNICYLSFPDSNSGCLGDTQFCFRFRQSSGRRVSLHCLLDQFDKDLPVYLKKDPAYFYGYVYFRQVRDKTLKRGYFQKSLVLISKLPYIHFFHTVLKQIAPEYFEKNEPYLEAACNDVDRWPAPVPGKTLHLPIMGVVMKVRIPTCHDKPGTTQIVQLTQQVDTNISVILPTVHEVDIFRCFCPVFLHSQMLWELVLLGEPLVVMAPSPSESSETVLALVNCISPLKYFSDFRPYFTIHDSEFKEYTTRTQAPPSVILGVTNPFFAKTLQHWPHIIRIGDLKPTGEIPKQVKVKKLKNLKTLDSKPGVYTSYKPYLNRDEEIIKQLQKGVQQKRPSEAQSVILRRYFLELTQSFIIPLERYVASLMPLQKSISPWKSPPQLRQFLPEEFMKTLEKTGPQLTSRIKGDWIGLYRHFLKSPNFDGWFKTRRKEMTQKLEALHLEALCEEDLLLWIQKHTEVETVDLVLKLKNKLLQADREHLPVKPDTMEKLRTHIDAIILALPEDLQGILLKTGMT
Sequence of UniProt Q8TDD1 (Q8TDD1 whole entry, looked up): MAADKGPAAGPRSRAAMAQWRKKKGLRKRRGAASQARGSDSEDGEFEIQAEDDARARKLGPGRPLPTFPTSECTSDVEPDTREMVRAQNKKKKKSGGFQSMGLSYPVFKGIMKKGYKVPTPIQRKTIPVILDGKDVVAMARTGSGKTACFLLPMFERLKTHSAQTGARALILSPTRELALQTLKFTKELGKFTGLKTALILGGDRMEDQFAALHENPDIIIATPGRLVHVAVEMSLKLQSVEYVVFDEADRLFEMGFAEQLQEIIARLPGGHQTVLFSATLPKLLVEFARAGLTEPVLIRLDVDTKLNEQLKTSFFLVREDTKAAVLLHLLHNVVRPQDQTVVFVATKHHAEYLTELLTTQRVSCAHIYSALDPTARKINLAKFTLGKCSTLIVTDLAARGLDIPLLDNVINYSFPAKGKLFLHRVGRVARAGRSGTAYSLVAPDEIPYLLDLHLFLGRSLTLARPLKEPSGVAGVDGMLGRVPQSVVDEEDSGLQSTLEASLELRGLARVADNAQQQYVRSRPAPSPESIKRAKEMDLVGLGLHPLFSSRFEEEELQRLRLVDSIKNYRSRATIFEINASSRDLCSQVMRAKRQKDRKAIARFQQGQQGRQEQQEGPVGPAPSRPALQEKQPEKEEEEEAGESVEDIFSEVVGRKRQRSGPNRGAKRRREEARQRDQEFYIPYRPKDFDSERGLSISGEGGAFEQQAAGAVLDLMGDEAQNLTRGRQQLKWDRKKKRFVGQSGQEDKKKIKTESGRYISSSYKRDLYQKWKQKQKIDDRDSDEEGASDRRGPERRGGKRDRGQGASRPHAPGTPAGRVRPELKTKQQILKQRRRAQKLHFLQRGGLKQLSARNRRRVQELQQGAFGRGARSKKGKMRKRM
Sequence of UniProt Q16850 (Q16850 whole entry, looked up): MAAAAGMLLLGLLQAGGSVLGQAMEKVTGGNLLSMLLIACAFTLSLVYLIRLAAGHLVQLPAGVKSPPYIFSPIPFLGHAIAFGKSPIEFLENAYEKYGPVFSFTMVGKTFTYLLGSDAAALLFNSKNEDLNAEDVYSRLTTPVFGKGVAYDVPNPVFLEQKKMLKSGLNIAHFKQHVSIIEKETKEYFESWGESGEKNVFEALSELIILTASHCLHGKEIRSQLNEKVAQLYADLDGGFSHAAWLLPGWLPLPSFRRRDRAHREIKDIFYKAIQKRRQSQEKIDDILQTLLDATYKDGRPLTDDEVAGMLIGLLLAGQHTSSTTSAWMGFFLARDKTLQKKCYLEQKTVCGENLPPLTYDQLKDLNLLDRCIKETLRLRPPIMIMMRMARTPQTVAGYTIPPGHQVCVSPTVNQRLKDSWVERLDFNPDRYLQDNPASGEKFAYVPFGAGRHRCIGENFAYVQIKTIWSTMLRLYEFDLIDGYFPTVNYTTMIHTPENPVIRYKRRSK
Sequence of UniProt Q9UHD1 (Q9UHD1 whole entry, looked up): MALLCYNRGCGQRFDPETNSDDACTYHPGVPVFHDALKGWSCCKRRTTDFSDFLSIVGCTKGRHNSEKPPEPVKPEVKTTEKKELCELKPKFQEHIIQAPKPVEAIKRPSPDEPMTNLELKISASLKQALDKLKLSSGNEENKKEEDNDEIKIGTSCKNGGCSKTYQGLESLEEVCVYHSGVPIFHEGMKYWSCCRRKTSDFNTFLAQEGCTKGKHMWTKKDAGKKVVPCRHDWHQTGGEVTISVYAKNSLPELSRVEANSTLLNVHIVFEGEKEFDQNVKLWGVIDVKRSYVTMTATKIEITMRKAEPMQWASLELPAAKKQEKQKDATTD
Sequence of UniProt P61024 (P61024 whole entry, looked up): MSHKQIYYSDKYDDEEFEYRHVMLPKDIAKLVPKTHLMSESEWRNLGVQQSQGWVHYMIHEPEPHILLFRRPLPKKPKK

log2 fold change, inactive:
CKM (UniProt P06732) 0.002, CMIP (UniProt Q8IY22) -0.011, COG6 (UniProt Q9Y2V7) -0.028, DGCR8 (UniProt Q8WYQ5) 0.015, COPZ1 isoform 4 (UniProt P61923) 0.02, DENND6A (UniProt Q8IWF6) 0.037, CKAP5 (UniProt Q14008) -0.007, CNOT2 (UniProt Q9NZN8) -0.001, COL6A5 (UniProt A8TX70) 0.018, DCP1A (UniProt Q9NPI6) 0.025, COG2 (UniProt Q14746) 0, DEF6 (UniProt Q9H4E7) 0.022, CSDE1 isoform 4 (UniProt O75534) 0.003, CNOT6L (UniProt Q96LI5) -0.05, DHRS11 (UniProt Q6UWP2) 0.048, DNAJC1 (UniProt Q96KC8) -0.014, DOCK7 (UniProt Q96N67) 0.021, CTNND1 isoform 3 (UniProt O60716) 0, CHUK (UniProt O15111) 0.014, COG5 isoform 2 (UniProt Q9UP83) 0.037, CSTB (UniProt P04080) 0.019, CHORDC1 (UniProt Q9UHD1) -0.032, CSTF2 (UniProt P33240) -0.022, CIP2A (UniProt Q8TCG1) -0.03, DOCK8 (UniProt Q8NF50) 0.003, COQ9 (UniProt O75208) -0.036, CKS1B (UniProt P61024) 0.011, CXXC1 isoform 2 (UniProt Q9P0U4) -0.005, CXorf38 (UniProt Q8TB03) 0.062, DDX54 isoform 2 (UniProt Q8TDD1) -0.001, CSNK2A1 (UniProt P68400) -0.054, DMAC2L (UniProt Q99766) 0.017, DCP2 (UniProt Q8IU60) 0.006, CYP51A1 (UniProt Q16850) 0.038, CMPK2 (UniProt Q5EBM0) 0.026
